Hits are enriched below; roughly 1.6% of the tested compounds scored in any of these assays.
KCNQ2 enhance: enhances the rat KCNQ2 potassium channel. O88943. CHO-K1 KCNQ2, FluxOR thallium flux fluorescence; hits give high values. B-score at 10 µM. 310,000 tested, 0.54% active. AID 2239;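 active = fluorescence ratio B-score at least 3 SD of library B-scores, with initial fluorescence B-score within 3 of them, cut at about 5.3 in these data; same plate scores as AID 2156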;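 note: B-score of peak minus minimum over baseline fluorescence ratio after K+ and Tl+ stimulus; positive B-score means potentiation of KCNQ2 with more thallium influx and brighter signal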
Target sequence (O88943 whole entry, looked up): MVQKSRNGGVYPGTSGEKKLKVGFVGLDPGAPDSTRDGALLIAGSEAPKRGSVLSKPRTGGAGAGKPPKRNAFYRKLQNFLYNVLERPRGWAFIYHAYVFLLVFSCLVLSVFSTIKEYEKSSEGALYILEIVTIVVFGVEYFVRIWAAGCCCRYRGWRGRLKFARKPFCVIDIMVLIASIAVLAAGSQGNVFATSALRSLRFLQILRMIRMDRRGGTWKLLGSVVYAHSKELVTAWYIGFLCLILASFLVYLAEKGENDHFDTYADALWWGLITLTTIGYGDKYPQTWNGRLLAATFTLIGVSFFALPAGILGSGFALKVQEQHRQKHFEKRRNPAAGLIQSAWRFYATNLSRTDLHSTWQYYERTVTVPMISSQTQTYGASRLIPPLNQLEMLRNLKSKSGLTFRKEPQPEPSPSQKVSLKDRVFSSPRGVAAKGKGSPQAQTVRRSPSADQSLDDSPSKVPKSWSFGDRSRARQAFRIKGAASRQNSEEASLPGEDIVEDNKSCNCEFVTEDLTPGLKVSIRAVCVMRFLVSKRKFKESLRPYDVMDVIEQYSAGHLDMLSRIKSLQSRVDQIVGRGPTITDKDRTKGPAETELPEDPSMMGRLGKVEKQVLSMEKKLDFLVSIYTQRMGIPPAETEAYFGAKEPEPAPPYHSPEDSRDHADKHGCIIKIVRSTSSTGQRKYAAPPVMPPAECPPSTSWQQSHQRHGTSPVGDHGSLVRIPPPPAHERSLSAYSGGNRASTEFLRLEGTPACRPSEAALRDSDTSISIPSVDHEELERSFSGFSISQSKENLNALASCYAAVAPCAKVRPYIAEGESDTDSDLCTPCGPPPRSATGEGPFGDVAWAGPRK
KCNQ2 inh: inhibitors of rat KCNQ2 potassium channel; AID 2156; O88943; 310,000 tested, 1.1% active; B-score at 10 µM; CHO-K1 KCNQ2, FluxOR thallium flux, 20 min; hits give low values;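 active = fluorescence ratio B-score at most minus 3 library SDs, with starting brightness B-score within 2 library SDs, cut at about -5.5 in these data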
KCNQ2 inh conf: confirmation of rat KCNQ2 potassium channel inhibitors | shares compounds with KCNQ2 inh | KCNQ2-expressing cells, thallium flux, inhibition; hits give low values | activity change, negative = inhibition, % at 10 µM | 1,000 tested, 57% active
KCNQ1 spec: KCNQ2 inhibitor that also affects human KCNQ1 channel | activity change, negative = inhibition, % at 10 µM | shares compounds with KCNQ2 inh | KCNQ1-expressing cells, FluxOR thallium flux fluorescence; hits give low values | 1,000 tested, 15% active;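 active = activity change at least 3 SD of negative controls below their mean in both duplicate wells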;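 note: CHO cells stably transfected with KCNQ1 and depolarized by potassium stimulus; peak minus minimum fluorescence over baseline after thallium addition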
CHO Tl ctr: counter-screen for KCNQ2 inhibitors: effect in parental CHO cells. 1,000 tested, 14% active. AID 493029. shares compounds with KCNQ2 inh. thallium flux counter-screen; hits give low values. activity change, % at 10 µM
KCNQ2 inh confirm: confirmation of rat KCNQ2 potassium channel inhibitors. calls only at 10 µM. KCNQ2-expressing cells, automated patch clamp current. 550 tested, 49% active. AID 588531. shares compounds with KCNQ2 inh
Large screens that a line does not name were inactive (follow-up assays come after a bar, where shown). Unless noted, the rule behind the calls is not given here.

c1csc(-c2nn3cnnc3c3ccccc23)c1	none
O=C(CN1CCCC1)N1c2ccccc2Sc2ccccc21	none
CCc1ccccc1NC(=O)/C(=C/c1ccco1)c1ccccc1	KCNQ2 inh -7.7 | KCNQ2 inh conf -29% | KCNQ1 spec inactive | CHO Tl ctr inactive | KCNQ2 inh confirm active
CN(C)/C=N/C(=S)Nc1ccc(Br)cc1F	none
COc1cccc(C(=O)C(C#N)=C(SC)SC)c1	none (no result: KCNQ2 enhance)
Cc1cc(-c2ccc(C(C)C)c(S(=O)(=O)N3CCC(C)CC3)c2)on1	KCNQ2 inh -8.4 | KCNQ2 inh conf -16% | KCNQ1 spec inactive | CHO Tl ctr inactive | KCNQ2 inh confirm inactive
Cc1ccc(SCCC(=O)OCC(=O)NCC2CCCCC2)cc1	none (no result: KCNQ2 enhance)
Cc1nn(C)c(C(=O)Sc2ccccc2)c1[N+](=O)[O-]	KCNQ2 inh -7.9 | KCNQ2 inh conf -33% | KCNQ1 spec inactive | CHO Tl ctr inactive | KCNQ2 inh confirm inactive
S=C(NCCCn1ccnc1)Nc1cccc(Cl)c1	none (no result: KCNQ2 enhance)
Cc1ccc2c(c1)cc(CN(Cc1cccs1)C(=O)c1ccco1)c1nnnn12	none
Cc1ccc(NC2=C(C(=O)c3ccccc3)N(C)S(=O)(=O)c3ccccc32)cc1	KCNQ2 inh -12 | KCNQ2 inh conf -28% | KCNQ1 spec inactive | CHO Tl ctr inactive | KCNQ2 inh confirm inactive
O=C(N/N=C/c1ccc2c(c1)OCO2)c1ccc(COc2cccc3cccnc23)cc1	none
Cc1cccc2cc(C(c3nnnn3C3CCCC3)N3CCOCC3)c(=O)[nH]c12 (configuration not stated)	KCNQ2 inh -7.8 | KCNQ2 inh conf -24% | KCNQ1 spec inactive | CHO Tl ctr inactive | KCNQ2 inh confirm active
CCN(CC)CC(O)CN(c1ccccc1)S(=O)(=O)c1ccc2ccccc2c1 (configuration not stated)	none
CC1CCN(c2ccc(NC(=S)NC(=O)c3ccco3)cc2)CC1	none
CCN=c1scc(-c2ccc(F)cc2)n1/N=C/c1ccccn1	none
Cc1nc(NC(=O)C2CCCC2)sc1Cc1ccc2c(c1)OCO2	none
CCC(NC(=O)c1ccc2nc(Cc3ccc(OC)cc3)oc2c1)c1ccncc1 (configuration not stated)	none
CSCCC(NC(=O)c1ccccc1Br)C(=O)N1CCCC(C(F)(F)F)C1 (configuration not stated)	KCNQ2 inh -9.3 | KCNQ2 inh conf -16% | KCNQ1 spec inactive | CHO Tl ctr inactive | KCNQ2 inh confirm active
Cc1ccc(Cl)cc1N1CCN(C(=O)c2ccc(CN3CCOCC3)cc2)CC1	none
Cc1cc(C(C)(C)C)oc1C(=O)N(CC(=O)NC1CCCC1)c1ccc(F)cc1	none (no result: KCNQ2 enhance)
CCOC(=O)N1CCN(S(=O)(=O)c2cc(OCC(=O)NC3CCCCC3)c(C)cc2Cl)CC1	none
S=c1[nH]nc(C2CCCCC2)n1/N=C/c1cccc(Cl)c1Cl	none
O=C(c1cnn2c(-c3ccccc3)cc(-c3ccccc3)nc12)N1CCN(Cc2ccccc2)CC1	KCNQ2 inh -8.9 | KCNQ2 inh conf -28% | KCNQ1 spec inactive | CHO Tl ctr inactive | KCNQ2 inh confirm inactive
O=C(NCc1ccncc1)C(=O)N/N=C/c1ccccn1	none
C[n+]1cccc(C(=O)NNC(=O)C23CC4CC(CC(C4)C2)C3)c1	none
CCc1cc2c(nc1CC)CCN(CC/C(C)=N/O[C@@H](C)c1cc(-c3c(C)cc(C)cc3C)no1)C2	KCNQ2 inh -10.2 | KCNQ2 inh conf inactive | KCNQ1 spec inactive | CHO Tl ctr inactive
CN(Cc1c(C(=O)N2CCc3ccccc3C2)nc2ccc(Cl)cn12)C(C1CC1)C1CC1	KCNQ2 inh -7.87 | KCNQ2 inh conf -24.0% | KCNQ1 spec inactive | CHO Tl ctr inactive | KCNQ2 inh confirm active
COc1cc(CN(C)C(C)C(=O)Nc2ccc([N+](=O)[O-])cc2Cl)ccc1OC(F)F (configuration not stated)	none (no result: KCNQ2 enhance)
CCOc1ccc(C(=O)NC(Cc2ccccc2)C(=O)OC)cc1 (configuration not stated)	none (no result: KCNQ2 enhance)
COc1ccc(C2N(S(=O)(=O)c3ccccc3)CCN2S(=O)(=O)c2ccc(C)cc2)cc1 (configuration not stated)	none
CCC1(C)Cc2ccccc2-c2c1c(=O)n(Cc1ccccc1)c1nnnn21 (configuration not stated)	KCNQ2 inh -6.2
O=C(c1cnc(Cl)c(Cl)c1)N1CCC(Cc2ccccc2)CC1	none (no result: KCNQ2 enhance)
CCc1nc2ccccc2n1CCc1ccccc1	none (no result: KCNQ2 enhance)
COc1ccc(C(c2c(O)ccc3ccccc23)N2CCOCC2)c(OC)c1 (configuration not stated)	KCNQ2 inh -10 | KCNQ2 inh conf -32% | KCNQ1 spec inactive | CHO Tl ctr inactive | KCNQ2 inh confirm inactive
N#Cc1nc(COc2ccccc2)oc1N1CCC(Cc2ccccc2)CC1	KCNQ2 inh -11 | KCNQ2 inh conf -30% | KCNQ1 spec inactive | CHO Tl ctr inactive | KCNQ2 inh confirm inactive
CCOC(=O)c1cccc(-n2c(C)cc(C=O)c2C)c1	none
CC(C)[C@H](NC(=O)N1CCn2c1nc1ccccc12)C(=O)NCc1ccccc1Cl	KCNQ2 inh -8.1 | KCNQ2 inh conf -34% | KCNQ1 spec -32% | CHO Tl ctr -24% | KCNQ2 inh confirm active
COc1cc(C(=O)Nc2cc(-c3cn4cccnc4n3)ccc2C)cc(OC)c1OC	none
N#Cc1ccc(CC(C(=O)O)N2Cc3ccccc3C2=O)cc1 (configuration not stated)	none
Nc1ccnc(C(F)(F)F)c1C(=O)c1ccccc1	none (no result: KCNQ2 enhance)
O=C(NC(=Nc1nc2ccccc2o1)NC(=O)c1ccccc1)c1ccccc1	none (no result: KCNQ2 enhance)
COc1cccc(C2CC(c3ccccc3Cl)n3nc(N)nc3N2)c1 (configuration not stated)	none
O=C1CC(c2ccco2)Cc2nc(N3CCc4ccccc4C3)ncc21 (configuration not stated)	KCNQ2 inh -10 | KCNQ2 inh conf -27% | KCNQ1 spec inactive | CHO Tl ctr inactive | KCNQ2 inh confirm inactive
Cc1nc2ccccc2c(=O)n1/N=C/c1cn(-c2ccccc2)nc1-c1cccs1	KCNQ2 inh -9.06 | KCNQ2 inh conf -36.0% | KCNQ1 spec inactive | CHO Tl ctr inactive | KCNQ2 inh confirm inactive
COC(=O)CN(c1ccc(F)cc1)S(=O)(=O)c1ccccc1	none
COc1ccc(-c2cc(C(=O)N3CC(C)CC(C)C3)c3ccccc3n2)cc1OC (configuration not stated)	KCNQ2 inh -11 | KCNQ2 inh conf -31% | KCNQ1 spec inactive | CHO Tl ctr inactive | KCNQ2 inh confirm active
CCCOC(=O)c1ccc(Oc2c(-c3ccc(OCC)cc3O)n[nH]c2C)cc1	none (no result: KCNQ2 enhance)
Oc1c(CN2CCOCC2)cc(-c2ccccc2)cc1CN1CCOCC1	none (no result: KCNQ2 enhance)
CCN1CCN(S(=O)(=O)c2ccc(Cl)c(C(=O)Nc3cc(Cl)ccc3N3CCOCC3)c2)CC1	KCNQ2 inh -6.72 | KCNQ2 inh conf inactive | KCNQ1 spec inactive | CHO Tl ctr inactive
CCOC(=O)c1ccc2c(c1)nc(COc1ccc3ccccc3c1)n2CC	KCNQ2 inh -9.08 | KCNQ2 inh conf inactive | KCNQ1 spec inactive | CHO Tl ctr inactive
Cc1ccccc1OCCn1cc(C(=O)C(=O)N2CCOCC2)c2ccccc21	KCNQ2 inh -8.5 | KCNQ2 inh conf -33% | KCNQ1 spec inactive | CHO Tl ctr inactive | KCNQ2 inh confirm active
